Several values for one entry are separate records, joined by “and”; a condition that tells them apart may be missing. Equal values may be shown once. About 79,000 compounds went through this panel and 15% of them were active in at least one assay; those are over-represented in the sample as a whole. Activity calls are given as the source filed them. Rule as the data show it: active = growth inhibition above about 70%; inactive = the rest. Where a SMILES comes first, the peptide text is derived from it. [ ]: non-standard residue; d: D form. The star is where a group is joined. ξ: configuration not given here. Cbz = O=C(OCc1ccccc1)*; ξK = NCCCCC(N)C(=O)O

The nature of one assay: NCI Yeast Anticancer Drug Screen. Data for the bub3 strain (AID 167). Conditions: S. cerevisiae bub3 mutant strain, at 5.0 µM (retest, dose inferred, filed as 0.5), stronger effect = higher value. How it is done:
Growth inhibition of yeast strains with defined genetic alterations is measured as a screen for potential anti-cancer activity. Selected strains with alterations in DNA damage repair or cell cycle control were exposed to compounds and growth inhibition was measured relative to vehicle treated controls. The strain used in this assay is bub3
For `CCCCCCCCCCNC(=O)CI`, the growth inhibition is 14% (inactive).

The assay is the same for the next values; noted with them: S. cerevisiae bub3 mutant strain, at 50.0 µM (retest, dose inferred, filed as 5.0), stronger effect = higher value.
Turning to `CCCCCCCCCCNC(=O)CI`, the growth inhibition was 100% (active).

The same assay, now with this note: S. cerevisiae bub3 mutant strain, stronger effect = higher value; at 50.0 µM unless noted.
As to `CC1C(=O)N(c2ccccc2)NC12CCCc1ccccc12` (stereo not given), the growth inhibition is 25.1% (inactive).

Take `CC(/C=C/C(=O)c1sc(-n2nc(-c3ccccc3)cc2-c2ccccc2)nc1C)=C\c1ccccc1`: the growth inhibition was 44.8% (inactive).

On to `O=C(O)CCC(=O)c1ccc(F)cc1`, for which the growth inhibition was -22.6% (inactive).

`COc1ccc(C2(O)OCC(COc3cc(C)c(Cl)c(C)c3)O2)cc1OC` (stereo not given): the growth inhibition is -6.05% (inactive).

Turning to `Cc1ccc(S(=O)(=O)OC2CCN(C)CC2)cc1`, the growth inhibition is 43.2% (inactive).

On to `COc1cc(C(O)C2C(=O)OCC2C2(c3ccc4c(c3)OCO4)SCCCS2)cc(OC)c1OC` (stereo not given), for which the growth inhibition is 10.1% (inactive) and -2.95% (inactive).

In the case of `CCOC(=O)c1ccc(N)nc1`, the growth inhibition is 7.95% (inactive).

As for `O=[N+]([O-])c1ccc2c(c1)S(=O)c1ccccc1-2` (stereo not given), the growth inhibition was -37.8% (inactive).

With `O=C(Nc1cccc(I)c1)OCCCl`, the growth inhibition was -7.55% (inactive).

Turning to `CC(=O)N(C(C)=O)c1c(N)n(C)c(=O)[nH]c1=O`, the growth inhibition is 2.75% (inactive).

On to `CCC(C)(O)c1cn(-c2ccc(Cl)cc2)nn1` (stereo not given), for which the growth inhibition was -6.55% (inactive).

On to `BrC1(Br)C2CCCCCCC21` (stereo not given), for which the growth inhibition was -21.1% (inactive).

As for `CC(C)(C)C(C)(C)SSC(C)(C)C(C)(C)C`, the growth inhibition is 15.7% (inactive).

In the case of `Clc1ccc(N=NNc2ccccc2)cc1`, the growth inhibition was -20.1% (inactive) and -6.6% (inactive).

Consider `C=C(C)C(=O)O[C@H]1[C@H]2[C@H](OC(=O)[C@H]2C)[C@H](O)[C@@H](C)[C@@H]2C=CC(=O)[C@]21C`, for which the growth inhibition was 57.4% (inactive).

On to `CN1C(=O)C(c2c[nH]c3ccccc23)N(C)C(=O)C1c1c[nH]c2ccccc12` (stereo not given), for which the growth inhibition is -27.9% (inactive).

As to `CCOC(=O)c1sc2c(c1OC(=O)c1ccc(OC)cc1)c(=O)n(-c1ccccc1)c(=S)n2-c1ccccc1`, the growth inhibition was 31% (inactive).

For the compound `COc1ccccc1NC(=O)Oc1c(C(C)C)cccc1C(C)C`, the growth inhibition is 20% (inactive).

With `CC(=O)OC(C)COc1ccccc1` (stereo not given), the growth inhibition was -17.1% (inactive) and 8.8% (inactive).

As to `CCCCCCCCCCCCCCCCCCCCCCCCCCO`, the growth inhibition was -1.3% (inactive).

In the case of `C=C1C(=O)O[C@@H]2C[C@@H](C)[C@@H]3C=CC(=O)[C@@]3(C)[C@@H](OC(=O)CCCC(=O)O[C@H]3[C@@H]4C(=C)C(=O)O[C@@H]4C[C@@H](C)[C@@H]4C=CC(=O)[C@]43C)[C@H]12`, the growth inhibition is 58% (inactive).

Regarding `CCOC(=O)CSc1nc(-c2ccccc2)c(C#N)c(=O)[nH]1`, the growth inhibition was 2.6% (inactive).

With `O=C1CCCc2ccc3c(c21)CC1(Cc2cc4c(cc2C1)CCCC4)C3`, the growth inhibition was 32.4% (inactive).

`S=c1nc[nH]c2c1ncn2Cc1ccco1`: the growth inhibition was -46.2% (inactive).

For the compound `NCC(=O)NC(CCCCNC(=O)OCc1ccccc1)C(=O)O` (stereo not given) (H-Gly-[ξK](Cbz)-OH), the growth inhibition is -20.1% (inactive).

For `Cc1cc(Cl)ccc1OCC(=O)NCCO`, the growth inhibition was 2.8% (inactive).

Regarding `NC1CCCC2CCC(N)C12` (stereo not given), the growth inhibition is 10.7% (inactive).

With `NCCSS(=O)(=O)O`, the growth inhibition is 0.45% (inactive).

As for `COc1ccc(/C=C/c2ccc(OC)cc2)cc1`, the growth inhibition was 8.7% (inactive).

Consider `N#CCC(=O)OCCCc1ccccc1`, for which the growth inhibition is 2.65% (inactive).

For the compound `CCCCCOC(=O)c1ccc(C(C)C)cc1`, the growth inhibition is 0.6% (inactive).

With `O=C(O)/C=C/c1cccc(F)c1`, the growth inhibition was -17% (inactive).

Turning to `O=c1c2c3c(sc2nc2n1N=C(c1ccc(Cl)cc1)CS2)CCCC3`, the growth inhibition was -12.1% (inactive).

As for `CCN(CC)C(=S)Oc1cc(Cl)c(Cl)cc1Cl`, the growth inhibition is 18.7% (inactive).

With `COC(=O)c1ccc(SCCC(=O)CN2C(=O)c3ccccc3C2=O)cc1`, the growth inhibition is 4.1% (inactive).

For the compound `c1ccc(CSCc2cnc[nH]2)cc1`, the growth inhibition is 5.7% (inactive).

In the case of `CCCCCC#CC[C@@H](O)[C@@H](O)COCc1ccccc1`, the growth inhibition is -20.8% (inactive).

With `COC(=O)c1cc(OCC#CC#CCOc2ccc(O)c(C(=O)OC)c2)ccc1O`, the growth inhibition was -4.15% (inactive).

These data come from PubChem BioAssay (NCI).
